For four compounds, growth results are on record in PubChem BioAssay (NCI).

The panel holds about 83,000 compounds, 20% with a hit somewhere; the sample as a whole holds those more often.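 Assay: single dose, 48 h. Readout: percent growth (0 = no net growth; negative = cell death). Active: <10.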 Values without a mark were called inactive. Active and inactive are the calls of the source.

This assay relates to HL-60(TB) leukemia. The experiment in a line: NCI-60 one-dose screen, 48 h (100 = growth as untreated, 0 = no growth, -100 = all killed). Conditions: 10 µM unless noted.

In the case of `COC(=O)c1cc(N=C2NC(=O)/C(=C/C=C/c3ccccc3)S2)ccc1O`, the growth was -0.749% (active).
Then `CCOC(=O)c1ccccc1SC(C[N+](=O)[O-])c1ccccc1` (centres undefined), with 89.7%; and `CC(=O)N(N=O)c1ccc([N+](=O)[O-])cc1Cl`, with 55.7%; and `CC(C)(C)c1cc(O)c(C(C)(C)C)cc1O`, with 35.1%.
